Source: PubChem
This is a sample that favours compounds with a hit; in the whole collection about 12% have one here.
Shiga toxin inh: Shiga toxin inhibition. Vero cells, Shiga toxin protein synthesis inhibition reporter. inhibition, % at 38.7 µM. 9.2% of 290,000 active. AID 2315; in the data active means inhibition mostly above about 28%, no sharp cut-off; inactive means mostly below about 43%
MARV entry inh: Marburg virus entry inhibition | 1.8% of 300,000 active | Marburg virus pseudotyped entry inhibition, cell reporter | Potency, µM (titrated, usually from 37.8 µM), usual class: inhibitors; calls by dose curve; tested in HEK293 cells
Lassa entry inh: Lassa virus entry inhibition | Lassa virus pseudotype entry inhibition, cell reporter | AID 540256 | 1.2% of 300,000 active | Potency, µM (titrated, usually from 37.9 µM), most hits filed as inhibitors; calls by dose curve; tested in HEK293 cells; further: nearly all actives have a fitted effect of over 50% in size
Cycloheximide cs: counter-screen for Shiga toxin inhibitors: cycloheximide protein synthesis inhibition | cell reporter, cycloheximide protein synthesis inhibition counterscreen | max response, % | 12% of 300,000 active | AID 2314; in the data active means max response mostly above about 13%, no sharp cut-off; inactive means mostly below about 14%; further: read at 38.3 µM for the half of the compounds with a filed dose
Of the large screens only hits and unclear results are named; the others gave an inactive call.

CCc1ccc(NC(=O)Cn2c(=O)n(Cc3ccc4c(c3)OCO4)c(=O)c3oc4ccccc4c32)cc1	none (no result: Shiga toxin inh, MARV entry inh, Cycloheximide cs)
O=C(Nc1ccc2nn(-c3ccccc3)nc2c1)c1ccc(Br)o1	Shiga toxin inh 74, MARV entry inh inconclusive, Lassa entry inh inconclusive, Cycloheximide cs 13
CN(C)c1ccc(C=NNC(=O)c2cccnc2)cc1	MARV entry inh inconclusive (no result: Shiga toxin inh, Cycloheximide cs)
Nn1c(SCC(=O)Nc2nccs2)nnc1-c1ccccn1	none (no result: Shiga toxin inh, Cycloheximide cs)
Cc1ccc(N=C2N=C(N)c3ccccc32)c(C)c1	Lassa entry inh inconclusive
CC(=O)N1CCc2c(sc(NC(=O)c3ccc([N+](=O)[O-])o3)c2C#N)C1	Shiga toxin inh 82 (no result: MARV entry inh, Lassa entry inh)
CC(OC(=O)c1cc2c(s1)CCCCC2)C(=O)NC(N)=O (stereo not given)	Cycloheximide cs 23.0
COc1cc(C(=O)Nc2nc(C)c(Cc3ccc4c(c3)OCO4)s2)cc(OC)c1OC	Lassa entry inh inconclusive
O=C(Nc1ccccc1)N1CCC(c2ccccc2)C1 (stereo not given)	Shiga toxin inh 83, Lassa entry inh inconclusive, Cycloheximide cs 39
CCCCC(=O)N1C/C=C\C(c2ccc(OC)cc2)N(Cc2ccc(F)cc2)C(=O)C1Cc1ccccc1 (stereo not given)	none (no result: MARV entry inh, Lassa entry inh)
O=C(CCC(=O)OCc1ccc([N+](=O)[O-])cc1Cl)Nc1ccccc1	none
CN1CCN(Cc2nc(N)nc(Nc3ccc4c(c3)OCCO4)n2)CC1	Shiga toxin inh 60.2, Cycloheximide cs 30.3
COc1cc(/C=N/NC(=O)c2cc(-c3ccccc3)nc3ccccc23)cc(OC)c1O	none (no result: Shiga toxin inh, MARV entry inh, Lassa entry inh)
Cc1ccc(N=Nc2cc(C)ccc2O)c(C)c1	Shiga toxin inh 77, Cycloheximide cs 36 (no result: MARV entry inh, Lassa entry inh)
COc1ccccc1N1CCN(c2ccc3ccccc3n2)CC1	Shiga toxin inh 70, MARV entry inh inconclusive, Lassa entry inh inconclusive, Cycloheximide cs 45
COCCn1c(C)cc(C(=O)CSc2ccc(NC(C)=O)cc2)c1C	Shiga toxin inh 105, Cycloheximide cs 47
Cc1cccc(C)c1NC(=O)CSc1nnc(-c2cnccn2)n1C	none
CCN(CC)CCCNc1nc2ccccc2c2nc(-c3ccncc3)nn12	MARV entry inh 7.9µM, Lassa entry inh inconclusive
NC1=C(Cl)C(=O)c2ccc(S(N)(=O)=O)cc2C1=O	MARV entry inh 2µM, Lassa entry inh inconclusive (no result: Shiga toxin inh, Cycloheximide cs)
CC(C)Cn1c(/C=C/c2ccco2)nc2ccccc21	Cycloheximide cs 19
COc1ccccc1OCCNC(=O)c1cc(F)c(F)cc1Cl	Shiga toxin inh 25, Cycloheximide cs 30
COc1ccc(NC(=O)CN(C)S(=O)(=O)c2ccc(Br)s2)cc1	none
Cc1ccccc1OCC(O)CNC1CCC(NCC(O)COc2ccccc2C)CC1 (stereo not given)	MARV entry inh 1.1µM, Lassa entry inh inconclusive
CN(CC(=O)N1CCCCCC1)S(=O)(=O)c1ccc(Br)cc1	none (no result: MARV entry inh, Lassa entry inh)
O=C(COc1ccc2ccccc2c1)Nc1nc2ccccc2[nH]1	none
CC(=O)Oc1ccc(C(=O)O)c(OC(C)=O)c1	none (no result: MARV entry inh, Lassa entry inh)
COc1cccc(NC(=O)c2ocnc2C)c1	Shiga toxin inh 63, Cycloheximide cs 25
Cc1ccc(O)c(CNc2cccc(C)n2)c1	none
CS(=O)(=O)NCCCCCCNS(C)(=O)=O	MARV entry inh inconclusive
O=C(NCC(=O)N(c1ccccc1)C(C(=O)NC1CCCCC1)c1cccnc1)c1ccco1 (stereo not given)	none
CN(C(=O)c1ccc(C#N)cc1)c1nnc(-c2ccccn2)s1	Lassa entry inh inconclusive
c1ccc(CCCc2nc(-c3cccnc3)no2)cc1	Shiga toxin inh 43, Cycloheximide cs 19
COc1ccc(C(=O)NC2CC(=O)N(c3ccc4c(c3)OCCO4)C2)cc1 (stereo not given)	none (no result: Shiga toxin inh, MARV entry inh, Cycloheximide cs)
CC(C)Oc1cccc(C(=O)N/N=C/c2ccoc2)c1	Shiga toxin inh 61, Lassa entry inh inconclusive, Cycloheximide cs 49
COc1cccc(NC(=O)CSc2nc3ncc(Br)cc3[nH]2)c1	none (no result: MARV entry inh, Lassa entry inh)
O=C1O/C(=C/Br)CCC1c1cccc2ccccc12 (stereo not given)	MARV entry inh 10µM, Lassa entry inh 21µM (no result: Shiga toxin inh, Cycloheximide cs)
CS(=O)(=O)c1ccc2nc(NC(=O)c3ccc(NS(=O)(=O)c4ccc(F)c(F)c4)cc3)sc2c1	none (no result: MARV entry inh, Lassa entry inh)
COc1ccc(NC(=O)Nc2ccccc2SC)cc1OC	Shiga toxin inh 48, Cycloheximide cs 20 (no result: MARV entry inh, Lassa entry inh)
O=C(Nc1ccnn1C1CCN(C(=O)c2ccc(F)cc2)CC1)C1CCOC1 (stereo not given)	none
C/C(=N\NC(=O)c1ccc(Cn2cc(Br)cn2)o1)c1cccc(NC(=O)C(C)C)c1	MARV entry inh inconclusive, Lassa entry inh inconclusive, Cycloheximide cs 20
COc1cc(/C=C2\N=C(c3ccccc3)OC2=O)ccc1OC(C)=O	Cycloheximide cs 7.5 (no result: MARV entry inh, Lassa entry inh)
C=CCOC(=O)c1c(C)nc2cc3c(cc2c1C)OCO3	Shiga toxin inh 69, Cycloheximide cs 29
Clc1cnc(Nc2cccnc2)c(Cl)c1	none
COc1ccc(C(=O)Nc2c(C(=O)c3ccccc3)oc3ccccc23)cc1	none (no result: Shiga toxin inh, Cycloheximide cs)
CC(=O)Nc1ccc2nc(N)sc2c1	none (no result: Shiga toxin inh, Cycloheximide cs)
O=S(=O)(c1ccccc1)N1CCN(c2nc(-c3cccnc3)nc3ccccc23)CC1	none (no result: Shiga toxin inh, Cycloheximide cs)
COC(=O)C1(CCSC)NC(c2ccc(O)c(OC)c2)C2C(=O)N(c3ccc(C)cc3)C(=O)C21 (stereo not given)	none
CC1CCCN(C(=O)COC(=O)c2cccc(NS(=O)(=O)c3ccccc3)c2)C1 (stereo not given)	none (no result: Shiga toxin inh, Cycloheximide cs)
Cc1ccc(-n2ncc3c(Nc4ccc5c(c4)OCCO5)ncnc32)cc1C	none (no result: Shiga toxin inh, MARV entry inh, Cycloheximide cs)
Cc1nnc(C)n1/N=C\c1cc(Br)cc(Br)c1O	none (no result: Shiga toxin inh, Lassa entry inh, Cycloheximide cs)
CCOC(=O)C1(Cc2cccc(Cl)c2)CCCN(C(=O)CCOC)C1 (stereo not given)	Cycloheximide cs 13
O=C(NCCCO)c1nc2ccccc2s1	none
COc1ccc(C(=O)C2CC2)cc1	none (no result: Shiga toxin inh, Cycloheximide cs)
COc1cc(CNc2ccc(N3CCN(C(C)=O)CC3)cc2)ccc1OCc1ccccc1	Shiga toxin inh 52, MARV entry inh inconclusive, Lassa entry inh inconclusive, Cycloheximide cs 23
C#CCn1c(=NC(=O)c2ccc(S(=O)(=O)N3CCc4ccccc4C3)cc2)sc2cc(S(N)(=O)=O)ccc21	MARV entry inh 14.1µM, Lassa entry inh 9.2µM
CC1(C)CC(=O)C(N=Nc2ccc(-c3ccccc3)cc2)=C(O)C1	none (no result: MARV entry inh, Lassa entry inh)
Cc1ccc(NC(=O)c2ccc(Cl)c(S(=O)(=O)NCc3ccco3)c2)c(O)c1	Lassa entry inh inconclusive (no result: Shiga toxin inh, Cycloheximide cs)
Cc1ccc(Cn2c(=O)n(Cc3ccccc3Cl)c(=O)c3cccnc32)cc1	none (no result: Shiga toxin inh, Lassa entry inh, Cycloheximide cs)
COCCNc1nnc(SC(C)C(=O)Nc2ccc(-c3nc4ccc(C)cc4s3)cc2)s1 (stereo not given)	Shiga toxin inh 93.2, MARV entry inh inconclusive, Lassa entry inh inconclusive, Cycloheximide cs 28.2
CC1CCCN(C(=S)NC2CCCC2)C1 (stereo not given)	MARV entry inh inconclusive
